{
  "source": "the supplement of paper PMC6992640",
  "note": "± gives the standard deviation of the averaged measurements.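 Note: PDX cells carrying CMV promoter-driven luciferase, viability read as total photon flux per second by IVIS imaging following D-luciferin, vehicle control 0.1% DMSO.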",
  "data": [
    {"tested_on": "HCI01 (cells of a triple-negative basal-like breast cancer xenograft)", "assay": "cell viability (% of vehicle); higher = less cytotoxic", "conditions": "10 µM; 72 h", "values": [
      {"smiles": "CC12CCC3c4ccc(O)cc4CCC3C1CCC2=O", "note": "(centres undefined) [Estrone]", "cell viability": "99.5 ± 6.1"},
      {"smiles": "CO[C@@]1(NC(=O)[C@H](C(=O)[O-])c2ccc(O)cc2)C(=O)N2C(C(=O)[O-])=C(CSc3nnnn3C)CO[C@@H]21.[Na+].[Na+]", "note": "[Moxalactam (sodium salt)]", "cell viability": "116 ± 30"},
      {"smiles": "CC(C)c1cc(C(=O)N2Cc3ccc(CN4CCN(C)CC4)cc3C2)c(O)cc1O", "cell viability": "116 ± 49"},
      {"smiles": "Cl.O=C1NCC2(CCN(CCc3ccccc3)CC2)O1", "note": "[Fenspiride HCl]", "cell viability": "118 ± 42"},
      {"smiles": "C#C[C@]1(O)CC[C@H]2[C@@H]3CCC4=CC(=O)CC[C@@H]4[C@H]3C(=C)C[C@@]21CC", "note": "[Etonogestrel]", "cell viability": "109 ± 47"},
      {"smiles": "Cc1cc(Nc2cc(CN3CCOCC3)c3nc(C)c(Cc4ccc(Cl)cc4F)n3n2)n[nH]1", "cell viability": "142 ± 56"},
      {"smiles": "CCCC1O[C@@H]2C[C@H]3[C@@H]4CCC5=CC(=O)C=C[C@]5(C)[C@H]4[C@@H](O)C[C@]3(C)[C@]2(C(=O)CO)O1", "note": "(some centres undefined) [Budesonide]", "cell viability": "113 ± 30"},
      {"smiles": "CC(C)(C#N)c1cc(Cn2cncn2)cc(C(C)(C)C#N)c1", "note": "[Anastrozole]", "cell viability": "160 ± 20"},
      {"smiles": "O=C(Nc1cccc2c(=O)cc(-c3nn[nH]n3)oc12)c1ccc(OCCCCc2ccccc2)cc1", "note": "[Pranlukast]", "cell viability": "96.3 ± 9.7"},
      {"smiles": "CO[C@H]1C(=O)[C@]2(C)[C@@H](OC)C[C@H]3OC[C@@]3(OC(C)=O)[C@H]2[C@H](OC(=O)c2ccccc2)[C@]2(O)C[C@H](OC(=O)[C@H](O)[C@@H](NC(=O)OC(C)(C)C)c3ccccc3)C(C)=C1C2(C)C", "note": "[Cabazitaxel]", "cell viability": "78.1 ± 51"},
      {"smiles": "COc1ccccc1OCC(O)CO", "note": "(centres undefined) [Guaifensin]", "cell viability": "108 ± 4.8"},
      {"smiles": "O=C(Nc1c(Cl)cncc1Cl)c1ccc(OC(F)F)c(OCC2CC2)c1", "note": "[Roflumilast]", "cell viability": "150 ± 8.4"},
      {"smiles": "CCCCCC(O)C=CC1C(O)CC(=O)C1CCCCCCC(=O)O", "note": "(centres undefined) [Alprostadil]", "cell viability": "86.5 ± 76"},
      {"smiles": "C#CC1(O)CCC2C3CCC4=CC(=O)CCC4C3CCC21C", "note": "(centres undefined) [Norethindrone]", "cell viability": "91.4 ± 26"},
      {"smiles": "CCCc1nc(C(C)(C)O)c(C(=O)O)n1Cc1ccc(-c2ccccc2-c2nn[nH]n2)cc1", "note": "[Olmesartan]", "cell viability": "117 ± 4"},
      {"smiles": "CC12CCC3c4ccc(O)cc4CCC3C1CCC2O", "note": "(centres undefined) [Estradiol]", "cell viability": "99.8 ± 4.7"},
      {"smiles": "N=C(N)NCCCC[C@@H]1NC(=O)CCSSC[C@@H](C(N)=O)NC(=O)[C@@H]2CCCN2C(=O)[C@H](Cc2c[nH]c3ccccc23)NC(=O)[C@H](CC(=O)O)NC(=O)CNC1=O", "note": "[Eptifibatide]", "cell viability": "101 ± 25"},
      {"smiles": "C#CC1(O)CCC2C3CCC4=CC(=O)CCC4C3CCC21CC", "note": "(centres undefined) [Levonorgestrel]", "cell viability": "88.7 ± 25"},
      {"smiles": "CCC(=O)OCC(=O)C1(OC(=O)CC)C(C)CC2C3CCC4=CC(=O)C=CC4(C)C3(Cl)C(O)CC21C", "note": "(centres undefined) [Beclomethasone dipropionate]", "cell viability": "131 ± 100"},
      {"smiles": "C[C@@H]1C[C@H]2[C@H]3CCC4=CC(=O)C=C[C@]4(C)[C@@]3(F)[C@@H](O)C[C@]2(C)[C@@]1(O)C(=O)CO", "note": "[Dexamethasone (DHAP)]", "cell viability": "128 ± 28"},
      {"smiles": "CCC(=O)OC1(C(=O)CCl)C(C)CC2C3CCC4=CC(=O)C=CC4(C)C3(F)C(O)CC21C", "note": "(centres undefined) [Clobetasol propionate]", "cell viability": "116 ± 22"},
      {"smiles": "O=C(NS(=O)(=O)c1ccc(Br)s1)c1ccc(Cl)cc1Cl", "note": "[Tasisulam]", "cell viability": "183 ± 32"},
      {"smiles": "Nc1nnc(-c2cccc(Cl)c2Cl)c(N)n1", "note": "[Lamotrigine]", "cell viability": "95 ± 12"},
      {"smiles": "Cl.O=C(CCCN1CCC(O)(c2ccc(Cl)cc2)CC1)c1ccc(F)cc1", "note": "[Haloperidol hydrochloride]", "cell viability": "114 ± 14"},
      {"smiles": "CC(=O)OC1(C(C)=O)CCC2C3C=C(C)C4=CC(=O)CCC4(C)C3CCC21C", "note": "(centres undefined) [Megestrol Acetate]", "cell viability": "112 ± 6.4"},
      {"smiles": "O=c1c(O)c(-c2ccc(O)c(O)c2)oc2cc(O)cc(O)c12", "note": "[Quercetin]", "cell viability": "124 ± 46"},
      {"smiles": "O=NN(CCCl)C(=O)NCCCl", "note": "[Carmustine]", "cell viability": "106 ± 24"},
      {"smiles": "O=C(CCCN1CCN(c2ccccn2)CC1)c1ccc(F)cc1", "note": "[Azaperone]", "cell viability": "119 ± 25"},
      {"smiles": "CC(NCCc1ccc(O)cc1)C(O)c1ccc(O)cc1.Cl", "note": "(centres undefined) [Ritodrine HCl]", "cell viability": "111 ± 11"}
    ]}
  ]
}
